Compounds with a hit are over-represented: about 18% of the library has one in this group of screens.
VDR inh = Inhibitors of the vitamin D receptor (VDR): qHTS; VDR-SRC2-3 peptide fluorescence polarization, 2 h; Vitamin D3 receptor (Homo sapiens), P11473; hit rate 0.93% among 400,000; Potency, µM, for the others: max response, negative = inhibition, most hits filed as inhibitors; AID 504847, 2011
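Compounds are added to VDR with labelled SRC2-3 coactivator peptide and held 2 h at room temperature. Inhibition of the VDR–peptide interaction is then read as a change in fluorescence polarization.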
GCN5L2 inh = qHTS Assay for Inhibitors of GCN5L2. AID 504327, 2011. hit rate 0.21% among 390,000. Potency, µM (doses to about 58.9 µM), for the others: top-dose activity change, negative = inhibition, most hits filed as inhibitors. GCN5L2 HAT assay, ThioGlo1 CoA-SH fluorescence. Histone acetyltransferase KAT2A (Homo sapiens), Q92830
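Preincubate 20nM GCN5L2 with compound 15 min, RT → add 50uM ThioGlo1 + 75uM H3(1-25) + 70uM acetyl-CoA → read fluorescence 0 and 20 min. Primary qHTS; fluorescent artifacts likely.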
TDP1 block = qHTS Assay for Inhibitors of Tyrosyl-DNA Phosphodiesterase (TDP1) | recombinant TDP1, AlphaScreen DNA substrate cleavage | Tyrosyl-DNA phosphodiesterase 1 (Homo sapiens), Q9NUW8 | AID 485290, 2010 | Potency, µM (top dose mostly 130 µM), inactives show at the top dose activity change, negative = inhibition, most hits filed as inhibitors | hit rate 0.28% among 350,000; also: nearly all actives have a fitted effect of over 40% in size
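Enzyme-compound mixtures sat 15 min at room temperature, followed by a 5 min reaction with 15 nM final substrate and 10 min with AlphaScreen beads. Recombinant human Tdp1 was used at 1 nM final.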
PLK1 PBD inh = qHTS for Inhibitors of PLK1-PDB (polo-like kinase 1 - polo-box domain): Primary Screen. hit rate 2.8% among 360,000. Plk1 PBD binding of FITC phosphopeptide, fluorescence polarization. Potency, µM, for inactives: max response, negative = inhibition, most hits filed as inhibitors. AID 720504, 2013. Serine/threonine-protein kinase PLK1 (Homo sapiens), P53350; also: series mostly up to about 57 µM; nearly all actives have a fitted effect of over 65% in size
Target sequence (P53350 whole entry, looked up, the tested form may be a part): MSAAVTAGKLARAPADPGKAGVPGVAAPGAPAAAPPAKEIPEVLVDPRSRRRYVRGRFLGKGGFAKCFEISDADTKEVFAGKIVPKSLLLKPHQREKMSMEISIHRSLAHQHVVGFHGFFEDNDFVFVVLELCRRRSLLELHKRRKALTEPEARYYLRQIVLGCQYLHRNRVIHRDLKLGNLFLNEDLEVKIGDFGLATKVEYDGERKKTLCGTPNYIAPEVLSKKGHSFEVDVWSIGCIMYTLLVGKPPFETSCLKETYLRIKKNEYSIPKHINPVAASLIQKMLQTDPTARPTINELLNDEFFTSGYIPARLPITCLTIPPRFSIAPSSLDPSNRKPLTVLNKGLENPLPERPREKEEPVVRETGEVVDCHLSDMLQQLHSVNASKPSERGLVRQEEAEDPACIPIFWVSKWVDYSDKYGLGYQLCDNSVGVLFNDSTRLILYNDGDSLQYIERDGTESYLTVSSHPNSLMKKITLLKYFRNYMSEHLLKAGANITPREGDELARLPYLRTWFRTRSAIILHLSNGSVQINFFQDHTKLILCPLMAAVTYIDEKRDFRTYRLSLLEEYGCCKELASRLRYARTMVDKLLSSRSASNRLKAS
DT40 TDP1 CPT = qHTS for Inhibitors of human tyrosyl-DNA phosphodiesterase 1 (TDP1): qHTS in cells in presence of CPT; hit rate 12% among 420,000; chicken DT40 Tdp1-/-;hTDP1 cells + 20 nM CPT, ATP luminescence, 48 h; Potency, µM (series often up to 46.2 µM), for the others: at the top dose activity change, negative = growth inhibition, usual class: inhibitors; also: nearly all actives have a fitted effect of over 55% in size
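Chicken DT40 Tdp1-/- cells stably complemented with human TDP1 were seeded at 400 cells/well in medium containing 20 nM camptothecin, exposed to pin-transferred compounds, and grown at 37 °C for at least 48 hr. Viability was read as ATP luminescence.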
DT40 TDP1 no CPT = qHTS for Inhibitors of human tyrosyl-DNA phosphodiesterase 1 (TDP1): qHTS in cells in absence of CPT. hit rate 15% among 420,000. Potency, µM (doses to about 46.2 µM), without a hit: at the highest dose activity change, negative = growth inhibition, usual class: inhibitors. AID 686978, 2013. DT40 Tdp1-/- hTDP1 cells, no CPT, ATP luminescence, 48 h; also: nearly all actives have a fitted effect of over 55% in size
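Seeded 400 DT40-hTDP1 cells/well (vehicle DMSO, no 20 nM CPT); pinned compounds; ≥48 hr at 37 °C; CellTiter-Glo luminescence as viability measure.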
The depositor's hits bear a star; ? = inconclusive; . = not tested or not shown; [ ] = another dose, or the depositor's remark. Calls follow the shape of the dose curve; as a rule, active = well fitted curve in the direction sought with a large enough effect; inconclusive = small, poorly fitted or top-dose-only effect, or another doubt; inactive = no such curve, though single readings can be large; an effect the other way counts as inactive or inconclusive. % is scaled to controls: 0 for no effect and ±100 for the full control effect; potency is read from the fitted curve at half-maximal effect.

SMILES | VDR inh | GCN5L2 inh | TDP1 block | PLK1 PBD inh | DT40 TDP1 CPT | DT40 TDP1 no CPT
CN(C)C(=O)c1ccc(-c2cc(NCc3cccnc3)ncn2)cc1 | -2% | -11% | . | . | 12% | 4%
O=C(CNC(=O)c1ccc(S(=O)(=O)N2CCCC2)cc1)N/N=C/c1ccccc1Cl | 4% | -4% | 4% | 1% | ? | 13µM*
OCCNc1nc(Nc2ccc(O)cc2)nc2ccccc12 | 16% | -11% | . | -4% | ? | ?
COc1cccc(-c2cc3nc(NCCCN(C)C)n(C)c(=O)c3s2)c1 | . | . | . | -6% | ? | ?
CCN(CC)CCNCc1cc(Cl)ccc1OCc1ccccc1F | 7% | -4% | 8% | -4% | ? | ?
CSCc1c(C(=O)Nc2ccccc2N2CCOCC2)oc2ccccc12 | -14% | -2% | 2% | -5% | 16µM* | 7.3µM*
CN(C)c1ccc(N=Cc2ccnc3ccccc23)cc1 | . | . | . | . | 10µM* | 11µM*
CC(=O)Nc1ccc(S(=O)(=O)N2CCC(c3nnc(-c4ccc(C)cc4)o3)CC2)cc1 | -4% | ? | 6% | -16% | ? | 21µM*
CSc1ccc(Cl)c(C(=O)NCCOc2cc(C(C)C)ccc2C)c1 | 1% | -13% | 6% | -28% | 29µM* | 26µM*
CCOc1ccc(C2c3c(-c4cc(C)ccc4O)n[nH]c3C(=O)N2Cc2cccnc2)cc1OCC (stereo not given) | 18% | -10% | 9% | . | 1% | -19%
CCCCN=C1NN=C(c2ccc(C)c(C)c2)CS1 | ? | -5% | 10% | 11µM* | ? | ?
CC(O)CNc1nc2c(c(=O)n(C)c(=O)n2C)n1Cc1cccc(Br)c1 (stereo not given) | 4% | -2% | 5% | -5% | ? | 14µM*
Cc1ccc(-c2ccc(OC(=O)c3ccc(=O)[nH]c3)c(C)c2)cc1 | -4% | -1% | . | 5% | -17% | -13%
COc1ccc(OC)c(CNc2ncnc3onc(C)c23)c1 | 6% | -6% | 4% | . | ? | ?
COc1ccc(N2CCN(CCCNC(=O)c3ccc(CS(=O)(=O)c4ccc(Cl)cc4)o3)CC2)cc1 | -21% | -20% | 6% | -10% | ? | 21µM*
COc1ccc(-c2nnc3n2N=C(c2c(OC)cccc2OC)CS3)cc1 | . | . | 7% | . | . | .
CC(C)(C)OC[C@H](NC(=O)c1[nH]cnc1C(=O)Nc1ccccc1F)C(=O)OC(C)(C)C | . | . | . | 8% | 21µM* | 21µM*
C[C@@H]1CN([C@@H](C)CO)C(=O)CCCn2nncc2CO[C@H]1CN(C)S(=O)(=O)c1ccc2ccccc2c1 | . | . | . | -28% | -9% | ?
CN(/N=C/c1c[nH]c2ccccc12)c1cnn(-c2ccc(F)c(Cl)c2)c(=O)c1Cl | -1% | -7% | 2% | 19% | 26µM* | 26µM*
COc1ccc(N2CCN(C(=O)C3CCCN3S(=O)(=O)c3cccc4nsnc34)CC2)cc1 (stereo not given) | -23% | -1% | 1% | 8% | -6% | ?
NNC(=O)c1cc(-c2cccs2)nc2ccccc12 | ? | -5% | 4% | 0% | ? | ?
C[C@H](CO)N1C[C@H](C)[C@@H](CN(C)Cc2ccccc2)OCc2cnnn2CCCC1=O | . | . | . | -9% | -1% | 30%
COc1cccc(CNC(=O)Cn2c(=O)oc3cc(S(=O)(=O)N4CCCC4)ccc32)c1 | 4% | -3% | 5% | . | ? | 23µM*
NC(=O)c1cc(N2C(=O)C=CC2=O)ccc1Cl | 20µM* | ? | 9% | 21µM* | 13µM* | 16µM*
O=C(c1cc(-c2ccccc2)on1)N1CCOc2ccc(CN3CCN(c4ccccn4)CC3)cc2C1 | . | . | . | . | 8%[9.04 µM] | 1%
SMILES | VDR inh | GCN5L2 inh | TDP1 block | PLK1 PBD inh | DT40 TDP1 CPT | DT40 TDP1 no CPT
Nc1nn2c(-c3ccccc3)cc(=O)[nH]c2c1N=Nc1ccc(Br)cc1 | -1% | -6% | 3% | ? | ? | 16µM*
CN(C)c1ncc2nc(-c3cc(F)cc(F)c3)c(=O)n(-c3ccccc3)c2n1 | -2% | -6% | . | . | 9% | 12%
COCC1CCN(C(=O)c2ccc3nc(Cc4cccc(Cl)c4)oc3c2)CC1 | . | . | . | -4% | 21µM* | 18µM*
c1ccc(CCn2c3ccccc3c3nnc(SCc4ccc5nonc5c4)nc32)cc1 | 7% | -8% | 5% | -1% | 15µM* | 16µM*
O=C(c1ccccc1)C1C(c2ccccc2)C1[N+](=O)[O-] (stereo not given) | -6% | -4% | 4% | -5% | 1% | -17%
Cc1nn(S(=O)(=O)c2ccc(F)cc2)c(C)c1S(=O)(=O)N1CCCCC1 | -5% | 2% | 1% | -8% | 0% | 11%
CCO[C@H]1OC(C(=O)N2CCN(Cc3ccccc3)CC2)=C[C@@H](C2CCCCC2)[C@@H]1CCCO | -13% | -8% | 3% | -5% | 9.2µM* | 9.2µM*
COc1cccc(CNC(=O)CCNC(=O)N2CCn3c2nc2ccccc23)c1 | 5% | -7% | 2% | -9% | -13% | 16%
O=C(NCc1cccnc1)c1cc(Sc2ccc(F)cc2F)nc2ccccc12 | -16% | 28% | -3% | -8% | 23µM* | 21µM*
C(=Nc1ccc(/C=C/c2ccnc3ccccc23)cc1)c1ccc2c(c1)OCO2 | . | . | . | . | ? | 18µM*
COc1cc(C(C)=O)ccc1Oc1ncnc2c1cnn2-c1ccc(F)cc1 | 5% | 69% | -3% | -1% | ? | 9.2µM*
Cc1cccc(OCc2n(CC(=O)OC3CC(C)CCC3C(C)C)c3ccccc3[n+]2C)c1 (stereo not given) | -5% | -5% | 2% | -12% | 5.2µM* | 5.8µM*
NNc1nc(-c2ccccc2)nc(-c2ccccc2)c1Br | -13% | . | . | -5% | ? | 8.2µM*
CN(C)CC1CC/C(=C\c2ccc(O)cc2)C1=O (stereo not given) | 22µM* | . | . | 6.7µM* | 0.58µM* | 1.3µM*
CCOC(=O)c1c2c3c(cccc3[nH]c1=O)C(=O)c1ccccc1-2 | 7% | 1% | 3% | -20% | -9% | -2%
CC1(c2nnc(-c3cccc(Cl)c3)o2)CC(c2ccc(C#N)cc2)=NO1 (stereo not given) | 0% | . | . | -23% | ? | 18µM*
COc1ccc(OC)c2c1C(=O)CC2C (stereo not given) | . | . | . | 4% | 5% | -11%
